Pf growth 48h: inhibits P. falciparum growth in the first generation, 48 h | P. falciparum luciferase growth in erythrocytes, 48 h | Potency, µM (series often up to 28.7 µM), for the others: top-dose activity change, negative = inhibition, most hits filed as inhibitors | 310,000 compounds, 5.9% hits; also: potency is read from the fitted curve at half-maximal effect; % is scaled to controls: 0 for no effect and ±100 for the full control effect
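Here the parasites carry a stable luciferase gene and grow inside erythrocytes in Albumax-based RPMI medium with compound for one erythrocytic cycle. Activity is scored as loss of luminescent signal.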
SARS PLP yeast: SARS-CoV PLP inhibition in yeast; S. cerevisiae expressing SARS-CoV PLpro, growth rescue; Potency, µM (doses to about 32.9 µM), inactives show top-dose activity, positive = growth rescue, usual class: activators; 330,000 compounds, 0.19% hits; calls by dose curve; also: potency is read from the fitted curve at half-maximal effect; 0% is about no effect; nearly all actives have a fitted effect of over 55% in size
NS1 inh: inhibitors of influenza NS1 protein function | 270,000 compounds, 0.4% hits | Potency, µM (top dose mostly 46.1 µM), without a hit: at the highest dose activity, positive = more growth | AID 2326; calls by dose curve; also: potency is read from the fitted curve at half-maximal effect; actives are rising curves; nearly all actives have a fitted effect of over 50% in size
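Compounds were scored for reversing the slow growth caused by influenza A NS1 in S. cerevisiae, measured by optical density at 600 nm. Assay medium contained 2% galactose at pH 6.0; NS1-free yeast of the same strain were the positive control.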
Cycloheximide cs: counter-screen hit for Shiga toxin inhibitors, cycloheximide; cell reporter, cycloheximide protein synthesis inhibition counterscreen; max response, %; 300,000 compounds, 12% hits; in the data active = max response mostly above about 13%, no sharp cut-off; inactive = mostly below about 14%; also: read at 38.3 µM for the half of the compounds with a filed dose; 0% is about no effect
Pf growth 96h: P. falciparum growth inhibition at 96 hour, primary screen for plastid delayed-death inhibitors; P. falciparum luciferase reporter growth, 96 h; 320,000 compounds, 6.9% hits; AID 504834; Potency, µM (top dose mostly 28.7 µM), inactives show at the top dose activity change, negative = inhibition, actives largely listed as inhibitors; also: potency is read from the fitted curve at half-maximal effect; % is scaled to controls: 0 for no effect and ±100 for the full control effect
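Cell-based qHTS: luciferase-tagged P. falciparum in erythrocytes (2% hematocrit, 0.05% parasitemia final) incubated with compounds for 96 hours, 37 C, 5% CO2; luciferase detection reagent then added and luminescence measured.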
Shiga toxin inh: Shiga toxin inhibition; 290,000 compounds, 9.2% hits; Vero cells, Shiga toxin protein synthesis inhibition reporter; inhibition, % at 38.7 µM; in the data active = inhibition mostly above about 28%, no sharp cut-off; inactive = mostly below about 43%; also: 0% is about no effect
Numbers without * were called inactive; ? = inconclusive; . = no result given. Hits are enriched below; roughly 21% of the tested compounds scored in any of these assays. Unless noted, calls follow the shape of the dose curve; as a rule, active = well fitted inhibition curve with a large enough effect; inconclusive = small, poorly fitted or top-dose-only effect, or another doubt; inactive = no such curve, though single readings can be large or run the other way.

SMILES	Pf growth 48h	SARS PLP yeast	NS1 inh	Cycloheximide cs	Pf growth 96h	Shiga toxin inh
COc1cc(OC)c2c(-c3ccccc3)cc(=O)oc2c1C(CCN1CCCC(C)C1)c1ccc(N(C)C)cc1 (stereo not given)	?	3%	-55%	-4	?	3
CC(C)(C)N(Cc1ccccc1)C(=O)COC(=O)C1=NN(c2ccccc2)C(=O)CC1	43%	-1%	.	.	51%	.
Nc1c(C(=O)NCc2ccc3c(c2)OCO3)nnn1Cc1ccc(Br)cc1	-9%	2%	0%	12	1%	46
CC(C)C[C@H](NC(=O)[C@H](CO)NC(=O)[C@@H]1CCCN1C(=O)[C@H](Cc1ccc(O)cc1)NC(=O)[C@H](CC(C)C)NC(=O)[C@H](CC(C)C)NC(=O)[C@@H]1CCCN1C(=O)[C@@H](NC(=O)[C@H](CO)NC(=O)[C@H](CO)NC(=O)[C@H](CO)NC(=O)[C@H](CO)NC(=O)[C@@H]1CCCN1C(=O)[C@@H](NC(=O)[C@@H](N)CO)C(C)C)[C@@H](C)O)C(=O)N[C@@H](C)C(=O)N[C@@H](CC(C)C)C(=O)N1CCC[C@H]1C(=O)N[C@@H](C)C(=O)N1CCC[C@H]1C(=O)O	.	.	.	-3	.	4
CCOC(=O)N1CCN(c2nc(-c3ccc(Cl)cc3)cs2)CC1	15%	-5%	5%	36*	?	46*
COc1ccc(Cl)cc1NS(=O)(=O)N1CCOCC1	-5%	24%	7%	-4	46%	-5
CCCCSc1nc(O)cc(=O)n1CC	9%	1%	.	-3	-5%	15
O=[N+]([O-])c1cc(/C=N/O)ccc1N1CCCC1	3%	1%	.	13	41%	-3
COc1cccc(CC(=O)Nc2nc(-c3ccc(F)c(F)c3)cs2)c1	6%	-6%	-8%	-2	1%	-2
O=C(Nc1ccccc1)c1ccc(-c2ccccc2C(F)(F)F)o1	?	-24%	-65%	46*	?	73*
CC1CCCCC1NC(=O)C1CCC(CNS(=O)(=O)c2cccc3cccnc23)CC1 (stereo not given)	-14%	2%	5%	1	21%	-8
O=C(Cc1ccc(F)cc1)Nc1cccc(-c2cn3c(n2)SCC3)c1	-6%	3%	.	14	-4%	39
CC(C)(C)NC[C@@H](O)COc1cccc2c1CCCC2=O	-2%	.	.	.	23%	.
N=C(N)n1cc(/C=N\N=C(N)N)cn1	.	.	3%	.	.	.
COc1cccc(OC)c1-c1nn2c(-c3cc(-c4ccccc4)n[nH]3)nnc2s1	2.1µM*	-6%	6%	-1	-21%	-4
CC(C)(C)OC(=O)NC(Cc1ccccc1)C(=O)NC1COC2CC(n3ccc(=O)[nH]c3=O)OC12 (stereo not given)	.	.	.	-5	.	6
O=C1N=c2ccccc2=C1c1sc(Nc2cccc(O)c2)nc1O	125%	-4%	20%	44*	?	48*
CCOc1ccc(CC(=O)Nc2c(C(=O)Nc3ccccc3)oc3ccccc23)cc1OCC	-1%	-1%	11%	-3	0.93µM*	-12
CC1(C)CC(=O)C2=C(C1)OC(N)=C(C#N)C2c1cn(-c2ccccc2)nc1-c1ccc(F)cc1 (stereo not given)	50%	0%	3%	0	?	10
Cc1ccc(NC(=O)c2cnn(-c3ccccc3)c2C)c(C)c1	97%	-12%	-53%	38*	140%	23
CN(Cc1ccccc1)c1ccc(S(=O)(=O)N2CCC(C(=O)O)CC2)cc1[N+](=O)[O-]	0%	2%	1%	-2	6%	17
CC(C)CNC(=O)c1ccccc1NC(=O)c1ccc(CN2CCOCC2)cc1	8.3µM*	-6%	-9%	-1	30%	9
O=C(Nc1nccs1)c1ccccc1N=Cc1ccccc1	33%	19%	-20%	25*	136%	48*
CC(=O)OC1CCC2(C)C(COc3ccc4ccc(=O)oc4c3)C(C)(O)CCC2C1(C)C (stereo not given)	?	-12%	-7%	-2	9.3µM*	-12
CCOc1ccc(NCc2cccn2-c2nnc(N3CCC(C(=O)NCCCN4CCCCC4)CC3)s2)cc1	-20%	-4%	-4%	17*	?	23*
SMILES	Pf growth 48h	SARS PLP yeast	NS1 inh	Cycloheximide cs	Pf growth 96h	Shiga toxin inh
CCOC(=O)c1nn(-c2ccc(C)cc2)cc1O	.	1%	-2%	55*	24%	76*
O=C1c2ccccc2C(=O)N1CCCc1nc2ccccc2c(=O)n1CCCn1ccnc1	-27%	4%	-7%	-7	1.9µM*	-15
CC(C)c1ccc(S(=O)(=O)/N=C2/C=C(Sc3ncn[nH]3)C(=O)c3ccccc32)cc1	1.3µM*	-84%	-17%	36*	?	78*
Cc1cccc(SCC(=O)Nc2ccccc2[N+](=O)[O-])c1	31%	-1%	-5%	16*	11%	38
Cc1cc(NC(=O)c2cc(-c3ccncc3)nc3ccccc23)ccc1Br	.	-10%	.	.	.	.
COc1cc(CNCCN2CCOCC2)ccc1OCc1ccc(Cl)cc1	.	-5%	-6%	16	?	13
CCN(C[C@H]1N[C@@](C)(C(=O)OC)[C@H]2C(=O)N(Cc3ccccc3)C(=O)[C@@H]12)C(=O)Nc1ccc(C)cc1	.	-9%	.	.	.	.
COc1ccccc1NC(=O)Nc1ccc(-n2ccc(C(F)(F)F)n2)cc1	?	-1%	-2%	42*	?	123*
CN1CCN(c2nc(-c3ccccc3)nc(-c3ccccc3)c2C#N)CC1	?	2%	0%	-3	?	-4
N/C(=N\OC(=O)c1cccc(C(F)(F)F)c1)c1cnccn1	51%	?	-3%	30*	68%	59*
CCCn1c(-c2cc(OC)c(OC)c(OC)c2)nc2c1c(=O)[nH]c(=O)n2Cc1ccccc1	9.3µM*	1%	12%	-5	?	-9
CSc1ncccc1C(=O)NC1CC(C)(C)Cc2c1cnn2-c1ccccc1C (stereo not given)	-16%	-6%	9%	-2	8%	-26
O=C(O)CC/C(=N/NC(=O)c1cccs1)c1ccccc1	46%	4%	9%	77*	21%	24*
Oc1ccc(-c2cn3ccccc3n2)cc1	109%	-2%	-5%	23*	309%	25
